# Data as given in PubChem BioAssay AID1347416 (National Center for Advancing Translational Sciences (NCATS), 2020).
# The whole screen tested about 4,100 compounds, of which about 1,600 (39%) were called active. About 25% were inconclusive and are not listed. Some of the results follow. Unmarked numbers belong to inactive results. Calls follow the shape of the dose curve; as a rule, active = well fitted inhibition curve with a large enough effect; inconclusive = small, poorly fitted or top-dose-only effect; inactive = no such curve, though single readings can be large or run the other way.
# Test: qHTS Validation assay for Inhibitors of Plasmodium falciparum Dd2 growth in vitro; also: nearly all actives have a fitted effect of over 70% in size
# Details: P. falciparum Dd2 in RBCs, SYBR Green growth, 72 h; series mostly up to 28.7 µM; activity change, negative = inhibition: at the top concentration
# Procedure, shortened: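 P. falciparum Dd2-infected red blood cells (2.5% hematocrit, 0.3% parasitemia) grown 72 h at 37 °C under 5% O2 with compounds in a titration, 29 uM to 0.5 nM final. Growth read as SYBR Green-1 fluorescence after ~16 h lysis; artesunate 300 nM as positive control.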
# % is scaled to controls: 0 for no effect and ±100 for the full control effect; potency is read from the fitted curve at half-maximal effect.
SMILES,Potency,"activity change, negative = inhibition"
CN(C)CCCNc1cc(N2CCN(C3CCCCC3)CC2)c2noc3c2c1C(=O)c1ccccc1-3,1.33 µM (active),
Cc1ccc(C)c(C(=O)Nc2ccncc2)c1,,7.54%
O=C(COc1ccc(Cl)cc1)NCCc1csc(-c2cccc(F)c2)n1,,-1.83%
COc1cc(Cc2cc(N)nc(N)n2)cc(OC)c1OC,,46.1%
Cc1ccccc1Oc1nc(-c2ccccn2)nc2ccccc12,6.68 µM (active),
COc1ccc(C(=O)NCc2nnc3ccc(-c4ccc(Cl)cc4)nn23)cc1F,,1.75%
CC(C)(Oc1nn(CCOc2ccccc2)c2ccccc12)C(=O)NCc1cnccn1,,-20.1% [at 43.1 µM]
Cc1nnc([C@@H]2CC(F)(F)CN2C(=O)c2ccoc2C)o1,,33.4%
CCc1cccc(NC(c2nnc(-c3ccccc3)o2)c2ccc(F)cc2Cl)c1 (stereo unspecified),6.68 µM (active),
CCOC(=O)C1=C(C)NC(=O)CC1c1cc(OC)c(OC)cc1Br (stereo unspecified),5.31 µM (active),
COc1ccccc1CN1COc2ccc3c(oc(=O)c4ccccc43)c2C1,2.11 µM (active),
COc1ccc(CN2CC[C@H](c3nnc(-c4ccccc4F)o3)C2)cc1,,6.78% [at 43.1 µM]
O=C(Cc1c[nH]c2ncc(-c3ccc(Cl)cc3)cc12)NCc1cccnc1,1.72 µM (active),
Cn1cccc1CN1CCC(N2CC(OCC3CC3)C23CCCCC3)CC1 (stereo unspecified),7.5 µM (active),
CNC(=O)N1CCC(C2CCN(C(=O)CCCC(=O)O)C2)CC1 (stereo unspecified),,13.7%
COc1ccc(S(=O)(=O)N(C)C)cc1NC(C)C(=O)Nc1cccc(C#N)c1 (stereo unspecified),6.68 µM (active),
CCOCc1cc(CN2CCN(c3ccccc3OC)CC2)c(O)c2ncccc12,5.96 µM (active),
CCN(CC)C(=O)[C@@H]1CCCN1[C@H](Cc1ccccc1)C(=O)NC,,14.1% [at 43.1 µM]
CC(C)Cc1nc2nccc(-c3cccs3)n2n1,,4.53%
O=C(CN1CCN(S(=O)(=O)N2CCCC2)CC1)NCc1ccccc1F,,35.8%
COCC(=O)N[C@@H]1CN(C(=O)Cc2cccc(OC)c2)CC[C@@H]1c1nc(C)no1,,19.7%
CCn1cc(CN2CCCC(COc3ccccc3C(=O)N3CCCC3)C2)c2ccccc21 (stereo unspecified),8.41 µM (active),
CCOc1c(CNCCSc2nnnn2C)cccc1OC,,-28%

SMILES,Potency,"activity change, negative = inhibition"
Cc1nnc([C@H]2CCN(Cc3c[nH]c4ccccc34)C2)o1,,-16.6% [at 57.5 µM]
CCC1CCCCN1CCCNC(=O)c1ccc2c(c1)sc1nc(-c3ccc(F)cc3)cn12 (stereo unspecified),1.5 µM (active),
COc1cc2ccccc2cc1C(=O)N1CC(C)CC(C)C1 (stereo unspecified),2.37 µM (active),
Oc1ccc(Br)cc1-c1cc(-c2ccc(Cl)cc2)n[nH]1,2.66 µM (active),
CCOC(=O)c1c(C)oc2nc(C)nc(Nc3ccc(C)c(Cl)c3)c12,,0.853%
Cc1ccc(CN2CCCN(Cc3ccncc3)C(c3ccccc3)CC(=O)NCC2)s1 (stereo unspecified),2.66 µM (active),
COc1ccc(/C=N/Nc2nc(Nc3ccccc3)nc(N3CCCC3)n2)cc1[N+](=O)[O-],6.68 µM (active),
Nc1ccc2nc(-c3cccnc3)[nH]c2c1,,-37.2%
CCOC(=O)c1[nH]c(Cc2[nH]c(C(=O)OCC)c(C)c2CCC(=O)OC)c(CCC(=O)OC)c1C,5.31 µM (active),
Cc1ccc(-c2c(C(=O)N/N=C/c3cccc(Cl)c3)nnn2-c2nonc2N)cc1,0.237 µM (active),
CC1CCN(C(=O)C[C@@H]2c3nc(NC(=O)c4cccc(F)c4)sc3C[C@@H]3[C@](C)(CO)[C@H](O)CC[C@]32C)CC1,10.6 µM (active),
Oc1c(C(Nc2ccccn2)c2ccccc2F)ccc2cccnc12 (stereo unspecified),9.44 µM (active),
CCOC(=O)c1sc2nc3c(SCCC#N)cc(C(=O)c4cc(F)ccc4O)cn3c(=O)c2c1C,1.68 µM (active),
CN(CCNC(=O)c1cc2c(-c3ccccc3F)nn(C)c2s1)C1CCCCC1,5.96 µM (active),
O=c1c([N+](=O)[O-])cccn1Cc1ccc(F)cc1Cl,4.73 µM (active),
COc1cc(NC(=O)Cn2c(=O)n(CC3CCCO3)c(=O)c3ccccc32)cc(OC)c1 (stereo unspecified),,13.1%
COc1cccc(-c2cc3c(=O)n(CCNC(=O)c4cccc5[nH]ccc45)ccn3n2)c1,,-19.8%
CNC(=O)[C@H]1C[C@H](Oc2ccccc2)CN1C(=O)CCc1nc2ccccc2[nH]1,,4.06%
CCN(CC)c1cc(C)c2cc(NC(=O)/C=C/c3cc(OC)c(OC)c(OC)c3)ccc2n1,4.73 µM (active),
Cc1cccc(-c2nnc(SCC(=O)NC3CC3)n2C)c1,,83.7%
C[C@]1(CO)[C@H]2Cc3sc(NC(=O)C4CCCCC4)nc3[C@@H](CC(=O)NCc3cccnc3)[C@]2(C)CC[C@H]1O,,-11.7%
COc1ccc(N=C2NC(=O)/C(=C\c3ccco3)S2)cc1,,18.9%
CC(C)c1nc2c(c(-c3ccc(O)cc3)n1)CCN(Cc1ccccc1C(F)(F)F)CC2,4.73 µM (active),

SMILES,Potency,"activity change, negative = inhibition"
CC(=O)N1c2c(cc(Br)cc2S(=O)(=O)N2CCN(c3cc(C)ccc3C)CC2)CC1C (stereo unspecified),11.9 µM (active),
COc1cc(C2CC(=O)Nc3cc4c(cc32)OCCO4)cc(Br)c1OC (stereo unspecified),5.31 µM (active),
O=C1CC(c2ccccc2)N(Cc2ccncc2)CCCN(S(=O)(=O)c2cccc(F)c2)CCN1 (stereo unspecified),4.73 µM (active),
CCN1CCN(C(=O)c2ccc(-c3nnc4ccc(NC(=O)C5CC5)cn34)cc2)CC1,6.68 µM (active),
CCOc1ccc(NS(=O)(=O)c2csc(C(N)=O)c2)cc1,7.5 µM (active),
COc1ccc(C(=O)N2CCc3nn(Cc4ccccc4)c(=O)n3CC2)cc1F,,8.65%
Cc1ccc(NC(=O)c2c(C)oc3ccc(O)c(CN4CCCCCC4)c23)cc1,2.11 µM (active),
COc1ccccc1Nc1cnc2ccc(-c3ccc(OC)c(OC)c3)nn12,1.53 µM (active),
CN1C(=O)CC(C(=O)O)C12CCN(Cc1cccc(C(=O)O)n1)CC2 (stereo unspecified),,37.6%
O=C(c1cccc(O)c1)N1CC=C(c2cnc3cnc(-c4ccccc4)cn23)CC1,9.68 µM (active),
O=C1NC(=NC2CCCC2)C2(CCN(Cc3ccc(F)cc3)C2)N1c1cc(F)cc(F)c1 (stereo unspecified),10.6 µM (active),
COc1ccc(C)cc1N(C(=O)COc1cccc(F)c1)c1nc2ccccc2s1,5.96 µM (active),
COc1cc(C2CC(=O)N(Cc3ccc(F)cc3)c3ccccc3S2)cc(OC)c1OC (stereo unspecified),2.11 µM (active),
COc1ccc(-c2cnc([C@@H]3COCCN3Cc3ccccc3O)[nH]2)cc1,17.2 µM (active),
Cc1ccc(-c2cc(C(F)F)n3ncc(C(=O)Nc4ccc(S(=O)(=O)Nc5ccccc5C)cc4)c3n2)cc1,,74.9%
COc1ccc(OC)c(NC(=O)c2ccc3c(c2)N(S(=O)(=O)c2ccccc2)CC3)c1,,-26.8%
CC1CCN(C(=O)CSc2nnc3c(n2)[nH]c2ccc(F)cc23)CC1,,-11.3%
CCN1CCCC1CNc1ncnc2c1[nH]c1ccc(Cl)cc12 (stereo unspecified),2.99 µM (active),
COc1ccc(C2Cn3cnc(C(=O)N4CCC(C(=O)Nc5ccc(F)c(C)c5)CC4)c3CO2)cc1 (stereo unspecified),,2.95%
OC(CNC1CCCCCC1)COc1cccc2ccccc12 (stereo unspecified),1.88 µM (active),
O=C(Nc1ccccc1)c1cc2c(-c3ccccc3)nn(-c3ccccc3)c2s1,3.35 µM (active),
Cc1cc(N(C)Cc2ccccc2)nc2cc(O)ccc12,2.37 µM (active),
CCOC(=O)c1c(CN2CCCCC2)n(C)c2cc(Br)c(O)cc12,7.5 µM (active),

SMILES,Potency,"activity change, negative = inhibition"
COc1cccc(C2Cn3nnc(-c4nc(-c5ccccc5Br)no4)c3CO2)c1 (stereo unspecified),,-18.1%
CCCCOC(=O)N1CCC(N2CCCC(C(=O)N3CCOCC3)C2)CC1 (stereo unspecified),,35%
Clc1cnccc1CN1CC(CNc2ccccc2)C2(C1)CN(c1ccccc1)C2 (stereo unspecified),13.7 µM (active),
CCCC(=O)N=C1SC2CS(=O)(=O)CC2N1c1ccc(CC)cc1 (stereo unspecified),,36.5%
CCCC(=O)Nc1sc2c(c1C(=O)Nc1ccccn1)CCCC2,,5.63%
CCc1nnc([C@@H]2CC(F)(F)CN2Cc2cccn2C)o1,,-14.9%
Cn1c(=O)c2nc(SCC(=O)Nc3ccc(Cl)c(Cl)c3)n(C)c2n(C)c1=O,,26.8%
Cc1cccc(C(=O)NCCc2ncc(C)n2C2CC2)c1,,-5.93%
Cc1ccc2c(c1)c1c3n2CCCN(Cc2ccccc2)C3CCC1 (stereo unspecified),4.22 µM (active),
CC(C)COc1ccc(C(=O)N/C(=C\c2cccc([N+](=O)[O-])c2)C(=O)OC(C)C)cc1,0.531 µM (active),
COc1ccccc1CC(=O)N1CCC2(CC1)N=C(c1cccc(Br)c1)NO2,,-7.17%
CCC(C)c1ccc(O)c(NC(=O)c2cncc(Br)c2)c1 (stereo unspecified),2.99 µM (active),
COc1cccc(CC(=O)NCCn2ccn3nc(-c4ccc(C)cc4C)cc3c2=O)c1,,-12.7%
CCC(=O)N1CCc2cc(Br)cc(S(=O)(=O)C3(C(=O)OC)CC3)c21,3.76 µM (active),
CN(C)S(=O)(=O)N1CCC(N2C(=O)C(OCC3CC3)C23CCCCC3)CC1 (stereo unspecified),,-24%
COc1ccc(C(=O)N[C@@H]2CCC[C@@H]2C(=O)NCCCN(C)C)cn1,,21.5%
Oc1ccc(CNc2ccc(C(F)(F)F)cc2Cl)c2cccnc12,10.6 µM (active),
CC(C)C(=O)N1Cc2ccccc2CC2(CCCN(CC3CCCCC3)C2)C1 (stereo unspecified),0.0531 µM (active),
CN1CCN(c2ccc(-c3cccc(N)c3)nn2)CC1,,-6.65%
Cc1ccc(C(=O)N2CCCn3cc(-c4cccc(C#N)c4)nc32)cc1,,-7.37%
CC1CCCN(Cc2c(O)ccc3c(=O)c(Oc4ccccc4Cl)c(C(F)(F)F)oc23)C1 (stereo unspecified),2.11 µM (active),
CCC(C)NC(=O)c1cc2c(Cl)nc3ccc(C)cc3c2s1 (stereo unspecified),,-5.46%
